# Source: PubChem BioAssay (EPA / NIEHS)
# The source made the active and inactive calls. Rule for the calls: active = hit-call score of the fitted dose curve at least 0.9, where 1 is the maximum; inactive = score below 0.9.
# Experiments:
# [1] = CEETOX_H295R_OHPROG: CeeTox H295R High-throughput Steroidogenesis Assay for OH-Progesterone (OHPROG) (AID 2283435); conditions: actives raise or lower the signal;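 for AC50: 17alpha-hydroxyprogesterone secreted into medium measured by HPLC-MS/MS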
# Procedure, shortened: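 Steps: seed H295R cells and adhere overnight; stimulate with 10 uM forskolin for 48 h; replace with chemical-containing medium (0.1% DMSO) for 48 h; extract medium with MTBE; quantify 17alpha-hydroxyprogesterone by reverse-phase C18 HPLC-MS/MS against a 7-point curve.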
# [2] = CEETOX_H295R_CORTIC: CeeTox H295R High-throughput Steroidogenesis Assay for Corticosterone (CORTIC) (AID 2283437); conditions: actives raise or lower the signal
# Procedure, shortened: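 Medium corticosterone was quantified by tandem mass spectrometry following 48 hours of chemical exposure (0.1% DMSO) in human H295R cells previously stimulated 48 hours with 10 uM forskolin. Viability checked by MTT; chemicals diluted and retested when viability fell below 70%.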
# [3] = CEETOX_H295R_CORTISOL: CeeTox H295R High-throughput Steroidogenesis Assay for Cortisol (AID 2283438); conditions: actives raise or lower the signal
# Procedure, shortened: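 Cortisol synthesis by H295R cells is measured 48 h after chemical dosing, following a 48 h stimulation with 10 uM forskolin. Hormone is extracted and quantified by HPLC-MS/MS, and activity is fitted bidirectionally against the DMSO control.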
# [4] = CEETOX_H295R_DOC: CeeTox H295R High-throughput Steroidogenesis Assay for DOC (AID 2283439); conditions: actives raise or lower the signal
# Procedure, shortened: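 Steps: seed H295R, adhere overnight; 10 uM forskolin 48 h; replace with chemical medium (0.1% DMSO) 48 h; collect medium, MTBE extraction, HPLC-MS/MS for DOC. Viability then checked by MTT; cytotoxic chemicals diluted until viability ≥70%.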
# [5] = CEETOX_H295R_ESTRADIOL: CeeTox H295R High-throughput Steroidogenesis Assay for Estradiol (AID 2283440); conditions: actives raise or lower the signal;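 note: estradiol secreted into medium quantified by LC-MS/MS after dansyl derivatisation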
# Procedure, shortened: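 Estradiol secreted into the medium was measured by tandem mass spectrometry after liquid-liquid extraction and dansylation. Human H295R cells had been forskolin-primed (10 uM, 48 h) before a 48 h chemical exposure with 0.1% DMSO.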
# [6] = CEETOX_H295R_ESTRONE: CeeTox H295R High-throughput Steroidogenesis Assay for Estrone (AID 2283441); conditions: actives raise or lower the signal;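 for AC50: human adrenal H295R cells prestimulated with forskolin for two days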
# Procedure, shortened: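 Estrone secreted into medium quantified by LC-MS/MS after dansyl chloride derivatization, following 48 h chemical exposure (0.1% DMSO final) of forskolin-prestimulated (10 uM, 48 h) H295R cells; gain or loss fitted against DMSO; MTT viability in same wells.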
# [7] = read-out: Tumor necrosis factor receptor superfamily member 6 (Homo sapiens) (UniProt P25445); assay: LTEA_HepaRG_FAS: Life Technologies and Expression Analysis (LTEA) Assay for Fas cell surface death receptor (FAS) using HepaRG (AID 2283447); conditions: mRNA level, 48 h; actives raise or lower the signal
# Procedure, shortened: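 FAS transcript level was measured by TaqMan qRT-PCR against three housekeeping genes after 48 h chemical exposure. Cells were HepaRG, 0.5% DMSO vehicle, with a top concentration of 100 uM and half-log dilutions over eight points, in duplicate.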
# [8] = read-out: Fatty acid synthase (Homo sapiens) (UniProt P49327); assay: LTEA_HepaRG_FASN: Life Technologies and Expression Analysis (LTEA) Assay for Fatty Acid Synthase (FASN) using HepaRG (AID 2283448); conditions: mRNA level, 48 h; actives raise or lower the signal;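 for AC50: differentiated human HepaRG liver cells in serum-free induction medium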
# Procedure, shortened: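 Cells were plated, cultured 48 h, switched to serum-free induction medium, then dosed in duplicate (max 100 uM, half-log dilutions, 0.5% DMSO) for 48 h. RNA was then isolated and FASN quantified by qRT-PCR.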
# [9] = read-out: Cyclin D2 (CCND2), CCND2 (gene 894); assay: LTEA_HepaRG_CCND2: Life Technologies and Expression Analysis (LTEA) Assay for Cyclin D2 (CCND2) using HepaRG (AID 2283449); conditions: mRNA level, 48 h; actives raise or lower the signal
# Procedure, shortened: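 CCND2 transcript levels, quantified by qRT-PCR and normalised to three housekeeping genes, were fitted bidirectionally against 0.5% DMSO. HepaRG cultures were dosed 48 h in duplicate with an 8-point half-log series up to 100 uM.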
# [10] = CEETOX_H295R_ANDR: CeeTox H295R High-throughput Steroidogenesis Assay for Androstenedione (ANDR) (AID 2283436); conditions: actives raise or lower the signal
# Procedure, shortened: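 Medium from 48 h chemical-treated H295R adrenal cells was extracted with MTBE and androstenedione measured by LC-MS/MS. Activity was fit in both directions relative to DMSO. Cytotoxic concentrations were re-tested after dilution until MTT viability reached ≥70%.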
# Fatty acid synthase (Homo sapiens), sequence (P49327 whole entry, looked up): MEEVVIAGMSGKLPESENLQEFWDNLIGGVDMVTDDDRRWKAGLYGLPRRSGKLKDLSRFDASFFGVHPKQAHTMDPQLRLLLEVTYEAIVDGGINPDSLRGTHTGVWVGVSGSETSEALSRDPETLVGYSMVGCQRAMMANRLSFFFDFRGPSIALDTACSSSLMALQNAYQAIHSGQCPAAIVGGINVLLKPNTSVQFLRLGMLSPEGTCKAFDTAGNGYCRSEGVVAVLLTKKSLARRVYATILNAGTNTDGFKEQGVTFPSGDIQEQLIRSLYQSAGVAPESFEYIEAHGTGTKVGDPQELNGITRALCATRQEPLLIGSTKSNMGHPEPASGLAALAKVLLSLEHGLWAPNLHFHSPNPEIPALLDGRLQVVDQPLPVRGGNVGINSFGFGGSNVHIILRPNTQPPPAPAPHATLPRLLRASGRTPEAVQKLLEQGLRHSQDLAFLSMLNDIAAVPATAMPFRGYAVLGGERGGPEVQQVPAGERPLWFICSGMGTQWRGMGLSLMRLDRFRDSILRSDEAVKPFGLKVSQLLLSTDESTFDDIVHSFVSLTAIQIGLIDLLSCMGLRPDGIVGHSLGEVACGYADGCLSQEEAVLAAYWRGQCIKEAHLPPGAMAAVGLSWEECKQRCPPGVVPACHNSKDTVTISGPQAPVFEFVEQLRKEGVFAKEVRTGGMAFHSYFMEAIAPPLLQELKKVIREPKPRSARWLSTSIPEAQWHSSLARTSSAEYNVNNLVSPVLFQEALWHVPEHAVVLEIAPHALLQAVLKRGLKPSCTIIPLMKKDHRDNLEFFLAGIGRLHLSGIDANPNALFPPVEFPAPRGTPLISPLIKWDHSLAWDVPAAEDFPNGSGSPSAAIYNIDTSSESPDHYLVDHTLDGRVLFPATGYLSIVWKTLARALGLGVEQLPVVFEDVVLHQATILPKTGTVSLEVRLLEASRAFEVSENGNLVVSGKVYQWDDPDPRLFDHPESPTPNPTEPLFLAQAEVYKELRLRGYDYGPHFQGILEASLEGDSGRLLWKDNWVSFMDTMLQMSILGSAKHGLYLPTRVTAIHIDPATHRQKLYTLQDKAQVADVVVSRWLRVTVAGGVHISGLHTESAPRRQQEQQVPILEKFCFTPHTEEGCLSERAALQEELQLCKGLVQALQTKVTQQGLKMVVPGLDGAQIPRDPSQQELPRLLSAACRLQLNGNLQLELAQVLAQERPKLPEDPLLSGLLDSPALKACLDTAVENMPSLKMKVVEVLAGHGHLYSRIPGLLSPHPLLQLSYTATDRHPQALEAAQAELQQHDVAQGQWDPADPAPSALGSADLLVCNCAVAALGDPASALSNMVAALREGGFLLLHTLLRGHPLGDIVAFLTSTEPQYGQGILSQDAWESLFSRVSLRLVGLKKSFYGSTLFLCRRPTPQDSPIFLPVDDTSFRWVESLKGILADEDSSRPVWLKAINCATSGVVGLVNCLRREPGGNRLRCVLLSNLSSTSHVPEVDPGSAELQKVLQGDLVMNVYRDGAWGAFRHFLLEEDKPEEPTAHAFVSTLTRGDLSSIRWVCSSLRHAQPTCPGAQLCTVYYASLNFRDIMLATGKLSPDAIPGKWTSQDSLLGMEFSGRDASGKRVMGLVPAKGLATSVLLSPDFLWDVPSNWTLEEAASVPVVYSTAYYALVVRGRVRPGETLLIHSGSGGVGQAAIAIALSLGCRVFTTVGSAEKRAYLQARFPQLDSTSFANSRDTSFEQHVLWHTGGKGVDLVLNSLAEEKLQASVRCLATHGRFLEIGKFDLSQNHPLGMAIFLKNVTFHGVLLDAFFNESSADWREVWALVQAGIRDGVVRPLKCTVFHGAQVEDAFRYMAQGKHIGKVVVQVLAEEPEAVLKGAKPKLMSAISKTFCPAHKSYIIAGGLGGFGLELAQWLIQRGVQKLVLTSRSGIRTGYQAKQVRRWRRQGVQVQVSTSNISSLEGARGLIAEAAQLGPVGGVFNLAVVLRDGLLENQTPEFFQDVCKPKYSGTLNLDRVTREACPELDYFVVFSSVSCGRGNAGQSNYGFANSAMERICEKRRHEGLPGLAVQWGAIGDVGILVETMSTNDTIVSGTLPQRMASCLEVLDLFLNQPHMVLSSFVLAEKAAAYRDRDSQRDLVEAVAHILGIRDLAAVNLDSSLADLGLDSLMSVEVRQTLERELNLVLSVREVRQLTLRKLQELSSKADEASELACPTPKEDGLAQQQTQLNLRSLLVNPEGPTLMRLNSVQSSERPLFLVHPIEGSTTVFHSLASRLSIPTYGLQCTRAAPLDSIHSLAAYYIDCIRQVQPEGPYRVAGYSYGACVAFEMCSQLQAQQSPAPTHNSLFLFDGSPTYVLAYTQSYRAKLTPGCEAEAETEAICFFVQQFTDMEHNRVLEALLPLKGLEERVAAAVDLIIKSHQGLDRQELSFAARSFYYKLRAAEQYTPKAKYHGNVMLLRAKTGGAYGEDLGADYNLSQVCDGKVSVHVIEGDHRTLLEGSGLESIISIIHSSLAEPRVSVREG
structure (smiles),measurement,setting,value
CC(C)(C)C(=O)C(Oc1ccc(Cl)cc1)n1cncn1 (centres undefined),AC50,[1],21 µM (active)
same,outcome,[2],inactive
same,AC50,[3],21.2 µM (active)
same,outcome,[4],inactive
same,AC50,[5],21.7 µM (active)
same,AC50,[6],41.2 µM (active)
same,outcome,[7],inactive
same,AC50,[8],50 µM (active)
same,outcome,[9],inactive
Cc1nc(N(C)C)nc(OC(=O)N(C)C)c1C,outcome,[1],inactive
same,outcome,[2],inactive
same,outcome,[3],inactive
same,outcome,[4],inactive
same,outcome,[5],inactive
same,outcome,[6],inactive
same,outcome,[7],inactive
same,outcome,[8],inactive
O=C(Nc1ccccc1-c1ccc(Cl)cc1)c1cccnc1Cl,outcome,[1],inactive
same,outcome,[2],inactive
same,outcome,[3],inactive
same,AC50,[4],9.59 µM (active)
same,outcome,[5],inactive
same,outcome,[6],inactive
same,outcome,[7],inactive
same,outcome,[8],inactive
CCSC(=O)N1CCCCCC1,outcome,[1],inactive
same,outcome,[5],inactive
same,outcome,[6],inactive
same,outcome,[7],inactive
same,outcome,[8],inactive
COc1cc(Cl)c(OC)cc1Cl,outcome,[1],inactive
same,outcome,[2],inactive
same,outcome,[3],inactive
same,outcome,[4],inactive
same,outcome,[5],inactive
same,outcome,[6],inactive
same,outcome,[7],inactive
same,outcome,[8],inactive
Cc1c(COC(=O)[C@@H]2[C@H](/C=C(\Cl)C(F)(F)F)C2(C)C)cccc1-c1ccccc1,outcome,[1],inactive
same,outcome,[5],inactive
same,outcome,[6],inactive
same,outcome,[7],inactive
same,outcome,[8],inactive
N#CN=C1SCCN1Cc1ccc(Cl)nc1,outcome,[1],inactive
same,outcome,[2],inactive
same,outcome,[3],inactive
same,outcome,[4],inactive
same,outcome,[7],inactive
same,outcome,[8],inactive
CCC(C)n1c(=O)[nH]c(C)c(Br)c1=O (centres undefined),outcome,[1],inactive
same,outcome,[5],inactive
same,outcome,[6],inactive
same,outcome,[7],inactive
same,AC50,[8],14.1 µM (active)
Clc1nc(Cl)nc(Nc2ccccc2Cl)n1,outcome,[1],inactive
same,outcome,[2],inactive
same,outcome,[3],inactive
same,AC50,[4],2.71 µM (active)
same,outcome,[5],inactive
same,outcome,[6],inactive
same,outcome,[7],inactive
same,outcome,[8],inactive
same,outcome,[9],inactive
CSC(=O)c1c(C(F)F)nc(C(F)(F)F)c(C(=O)SC)c1CC(C)C,outcome,[7],inactive
same,outcome,[8],inactive
CC1(C)CCC(=Cc2ccc(Cl)cc2)C1(O)Cn1cncn1 (centres undefined),outcome,[1],inactive
same,outcome,[10],inactive
same,outcome,[2],inactive
same,AC50,[3],5 µM (active)
same,AC50,[4],1.59 µM (active)
same,outcome,[5],inactive
same,outcome,[6],inactive
same,outcome,[7],inactive
same,AC50,[8],6.85 µM (active)
CCOC(=O)C(C)OC(=O)c1cc(Oc2ccc(C(F)(F)F)cc2Cl)ccc1[N+](=O)[O-] (centres undefined),outcome,[1],inactive
same,outcome,[2],inactive
same,outcome,[3],inactive
same,outcome,[4],inactive
same,outcome,[5],inactive
same,outcome,[6],inactive
same,outcome,[7],inactive
same,AC50,[8],35.1 µM (active)
CC(C)Oc1cccc(NC(=O)c2ccccc2C(F)(F)F)c1,AC50,[1],13.7 µM (active)
same,outcome,[2],inactive
same,AC50,[3],37.5 µM (active)
same,AC50,[4],7.26 µM (active)
same,outcome,[5],inactive
same,outcome,[6],inactive
same,outcome,[7],inactive
same,AC50,[8],65.2 µM (active)
same,AC50,[9],0.0398 µM (active)
CNC(=O)Oc1cccc2ccccc12,outcome,[1],inactive
same,outcome,[7],inactive
same,outcome,[8],inactive
CN/C(=N\[N+](=O)[O-])NCc1cnc(Cl)s1,outcome,[1],inactive
same,outcome,[5],inactive
same,outcome,[6],inactive
same,outcome,[7],inactive
same,AC50,[8],50 µM (active)
same,outcome,[9],inactive
O=C1C2CC=CCC2C(=O)N1SC(Cl)(Cl)Cl (centres undefined),outcome,[1],inactive
same,outcome,[5],inactive
same,outcome,[6],inactive
same,outcome,[7],inactive
same,AC50,[8],70.9 µM (active)
same,outcome,[9],inactive
CC(C)Nc1nc(Cl)nc(NC(C)C)n1,outcome,[1],inactive
same,outcome,[5],inactive
same,AC50,[6],23.1 µM (active)
same,outcome,[7],inactive
same,outcome,[8],inactive
COCC(=O)N(c1c(C)cccc1C)C(C)C(=O)OC (centres undefined),outcome,[1],inactive
same,outcome,[5],inactive
same,outcome,[6],inactive
same,outcome,[7],inactive
same,outcome,[8],inactive
same,AC50,[9],0.0815 µM (active)
COCc1cnc(C2=NC(C)(C(C)C)C(=O)N2)c(C(=O)O)c1 (centres undefined),outcome,[1],inactive
same,outcome,[10],inactive
same,outcome,[2],inactive
same,outcome,[3],inactive
same,outcome,[4],inactive
same,outcome,[5],inactive
same,outcome,[6],inactive
same,outcome,[7],inactive
same,outcome,[8],inactive
CCN(CC)C(=O)C(C)Oc1cccc2ccccc12 (centres undefined),outcome,[1],inactive
same,outcome,[5],inactive
same,outcome,[6],inactive
same,outcome,[7],inactive
same,outcome,[8],inactive
N#Cc1c(Cl)cccc1Cl,outcome,[1],inactive
same,outcome,[2],inactive
same,outcome,[3],inactive
same,outcome,[4],inactive
same,outcome,[5],inactive
same,outcome,[6],inactive
same,outcome,[7],inactive
same,outcome,[8],inactive
CC(C)NC(=O)N1CC(=O)N(c2cc(Cl)cc(Cl)c2)C1=O,AC50,[1],19 µM (active)
same,outcome,[7],inactive
same,AC50,[8],16.2 µM (active)
same,outcome,[9],inactive
CCN(CC)c1nc(C)cc(OP(=S)(OC)OC)n1,outcome,[1],inactive
same,AC50,[2],24.7 µM (active)
same,outcome,[3],inactive
same,AC50,[4],36.2 µM (active)
same,AC50,[5],1.22 µM (active)
same,AC50,[6],1.62 µM (active)
same,outcome,[7],inactive
same,AC50,[8],27.4 µM (active)
CC1(C)CON(Cc2ccccc2Cl)C1=O,outcome,[1],inactive
same,outcome,[5],inactive
same,outcome,[6],inactive
same,outcome,[7],inactive
same,outcome,[8],inactive
COP(=S)(OC)Oc1ccc([N+](=O)[O-])c(C)c1,AC50,[1],2.22 µM (active)
same,outcome,[2],inactive
same,outcome,[3],inactive
same,AC50,[4],2.48 µM (active)
same,outcome,[5],inactive
same,outcome,[6],inactive
same,outcome,[7],inactive
same,outcome,[8],inactive
